# Where “and” joins values, the source holds several entries; their conditions need not be identical. Equal entries are not always repeated. Records with an inconclusive call do not appear. Some compounds were tested as several samples or in several runs, with calls that do not always agree. Calls of active or inactive are those of the source. The call rests on the fitted dose curve; in most records, active means well fitted curve in the direction sought with a large enough effect; inconclusive means small, poorly fitted or top-dose-only effect, or another doubt; inactive means no such curve, though single readings can be large; an effect the other way counts as inactive or inconclusive.
# Assays:
# [1] = Quantitative High-Throughput drug screen in 47 multiple myeloma cell lines against the NCATS MIPE library collection: JJN3_DSMZ cell viability assay (AID 1918966; further: nearly all actives have a fitted effect of over 50% in size; further: potency means the concentration at half of the fitted maximal effect)
# In short: (§1)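 CellTiter-Glo ATP luminescence gave viability after 48 h compound treatment at 37C of 500 multiple myeloma cells per well. Normalisation used DMSO-only wells as 100% and media-only wells as 0% viability; primary qHTS of approved and investigational drugs.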
# [2] = Quantitative High-Throughput drug screen in 47 multiple myeloma cell lines against the NCATS MIPE library collection: H1112_PLB cell viability assay (AID 1918967; further: nearly all actives have a fitted effect of over 30% in size; further: potency means the concentration at half of the fitted maximal effect)
# In short: as §1
# [3] = Quantitative High-Throughput drug screen in 47 multiple myeloma cell lines against the NCATS MIPE library collection: Karpas25_ECACC cell viability assay (AID 1918968; further: nearly all actives have a fitted effect of over 35% in size; further: potency means the concentration at half of the fitted maximal effect)
# In short: as §1
# [4] = Quantitative High-Throughput drug screen in 47 multiple myeloma cell lines against the NCATS MIPE library collection: KMS27_JCRB cell viability assay (AID 1918970); further: nearly all actives have a fitted effect of over 30% in size; further: potency means the concentration at half of the fitted maximal effect
# In short: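 Each line is seeded at 500 cells per well and treated with library compounds for 48 hours under 37 °C, 5% CO2. CellTiter-Glo is then added for 5 min at room temperature before median relative luminescence is recorded.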
# [5] = Quantitative High-Throughput drug screen in 47 multiple myeloma cell lines against the NCATS MIPE library collection: KMS26_JCRB cell viability assay (AID 1918975); further: nearly all actives have a fitted effect of over 45% in size; further: potency means the concentration at half of the fitted maximal effect
# In short: (§2)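 Myeloma cells (500 per well) were exposed to MIPE 4.0 compounds by pin transfer and incubated 48 hours at 37C, 5% CO2. Viability was read as ATP by CellTiter-Glo luminescence, normalised to DMSO (100%) and media-only (0%) wells.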
# [6] = Quantitative High-Throughput drug screen in 47 multiple myeloma cell lines against the NCATS MIPE library collection: OCIMY1_PLB cell viability assay (AID 1918979); further: nearly all actives have a fitted effect of over 35% in size; further: potency means the concentration at half of the fitted maximal effect
# In short: (§3)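 ATP-based CellTiter-Glo luminescence after 48 h drug exposure (37 °C, 5% CO2) of 500 myeloma cells per well. DMSO-only wells set 100% viability, media-only wells 0%; MIPE 4.0 library added by pin tool.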
# [7] = Quantitative High-Throughput drug screen in 47 multiple myeloma cell lines against the NCATS MIPE library collection: MM1S_ATCC cell viability assay (AID 1918980); further: nearly all actives have a fitted effect of over 45% in size; further: potency means the concentration at half of the fitted maximal effect
# In short: as §3
# [8] = Quantitative High-Throughput drug screen in 47 multiple myeloma cell lines against the NCATS MIPE library collection: MM1R_ATCC cell viability assay (AID 1918981); further: nearly all actives have a fitted effect of over 35% in size; further: potency means the concentration at half of the fitted maximal effect
# In short: as §3
# [9] = Quantitative High-Throughput drug screen in 47 multiple myeloma cell lines against the NCATS MIPE library collection: LP1_DSMZ cell viability assay (AID 1918982); further: nearly all actives have a fitted effect of over 35% in size; further: potency means the concentration at half of the fitted maximal effect
# In short: as §3
# [10] = Quantitative High-Throughput drug screen in 47 multiple myeloma cell lines against the NCATS MIPE library collection: KMS28PE_JCRB cell viability assay (AID 1918983); further: nearly all actives have a fitted effect of over 35% in size; further: potency means the concentration at half of the fitted maximal effect
# In short: as §3
# [11] = Quantitative High-Throughput drug screen in 47 multiple myeloma cell lines against the NCATS MIPE library collection: OCIMY7_PLB cell viability assay (AID 1918987); further: potency means the concentration at half of the fitted maximal effect; nearly all actives have a fitted effect of over 65% in size
# In short: as §3
# [12] = Quantitative High-Throughput drug screen in 47 multiple myeloma cell lines against the NCATS MIPE library collection: KMS12BM_JCRB cell viability assay (AID 1918971); further: nearly all actives have a fitted effect of over 35% in size; further: potency means the concentration at half of the fitted maximal effect
# In short: as §2
# [13] = Quantitative High-Throughput drug screen in 47 multiple myeloma cell lines against the NCATS MIPE library collection: KMS12PE_JCRB cell viability assay (AID 1918972); further: nearly all actives have a fitted effect of over 30% in size; further: potency means the concentration at half of the fitted maximal effect
# In short: as §1
# [14] = Quantitative High-Throughput drug screen in 47 multiple myeloma cell lines against the NCATS MIPE library collection: KMS21BM_JCRB cell viability assay (AID 1918974); conditions: ATP luminescence, 48 h; viability: at 45.8 µM (top of the series) unless noted
# In short: as §1
# [15] = Quantitative High-Throughput drug screen in 47 multiple myeloma cell lines against the NCATS MIPE library collection: MOLP8_DSMZ cell viability assay (AID 1918977); further: nearly all actives have a fitted effect of over 45% in size; further: potency means the concentration at half of the fitted maximal effect
# In short: as §3
# [16] = Quantitative High-Throughput drug screen in 47 multiple myeloma cell lines against the NCATS MIPE library collection: NCIH929_DSMZ cell viability assay (AID 1918978); further: nearly all actives have a fitted effect of over 35% in size; further: potency means the concentration at half of the fitted maximal effect
# In short: as §3
# [17] = Quantitative High-Throughput drug screen in 47 multiple myeloma cell lines against the NCATS MIPE library collection: L363_DSMZ cell viability assay (AID 1918984); further: nearly all actives have a fitted effect of over 40% in size; further: potency means the concentration at half of the fitted maximal effect
# In short: as §3
# [18] = Quantitative High-Throughput drug screen in 47 multiple myeloma cell lines against the NCATS MIPE library collection: KMS20_JCRB cell viability assay (AID 1918973); further: nearly all actives have a fitted effect of over 45% in size; further: potency means the concentration at half of the fitted maximal effect
# In short: as §1
# [19] = Quantitative High-Throughput drug screen in 47 multiple myeloma cell lines against the NCATS MIPE library collection: MMM1_PLB cell viability assay (AID 1918976)
# In short: as §3
# [20] = Quantitative High-Throughput drug screen in 47 multiple myeloma cell lines against the NCATS MIPE library collection: KMS34_JCRB cell viability assay (AID 1918985); further: nearly all actives have a fitted effect of over 40% in size; further: potency means the concentration at half of the fitted maximal effect
# In short: as §3
compound,measurement,setting,value
CC(C=CC1=C(C)CCCC1(C)C)=CC=CC(C)=CC(=O)O,Potency,[1],5.9 µM (active) and 1.66 µM (active)
same,Potency,[2],14.8 µM (active) and 11.8 µM (active)
same,Potency,[3],16.6 µM (active) and 18.7 µM (active)
same,Potency,[4],3.72 µM (active)
same,Potency,[5],inactive
same,Potency,[6],inactive
same,Potency,[7],0.526 µM (active)
same,Potency,[8],14.8 µM (active)
same,Potency,[9],inactive
same,Potency,[10],inactive and 9.35 µM (active)
same,Potency,[11],2.64 µM (active)
Nc1ccc(S(=O)(=O)Nc2ccnn2-c2ccccc2)cc1,Potency,[1],inactive
same,Potency,[2],inactive
same,Potency,[3],inactive
same,Potency,[12],inactive
same,Potency,[13],inactive
same,Potency,[14],inactive
same,Potency,[15],inactive
same,Potency,[16],inactive
same,Potency,[6],inactive
same,Potency,[7],inactive
same,Potency,[8],inactive
same,Potency,[9],inactive
same,Potency,[10],inactive
same,Potency,[17],inactive
O=NN(CCCl)C(=O)NCCCl,Potency,[1],0.148 µM (active)
same,Potency,[2],inactive
same,Potency,[3],inactive
same,Potency,[4],inactive
same,Potency,[13],inactive
same,Potency,[14],inactive
same,Potency,[15],inactive
same,Potency,[16],inactive
same,Potency,[8],inactive
same,Potency,[9],inactive
same,Potency,[17],inactive
Oc1cccc(-c2nc(N3CCOCC3)c3oc4ncccc4c3n2)c1,Potency,[1],0.108 µM (active)
same,Potency,[2],9.59 µM (active)
same,Potency,[3],54 nM (active)
same,Potency,[13],0.121 µM (active)
same,Potency,[18],0.152 µM (active)
same,viability,[14],37.2% [at 92.2 µM] (active)
same,Potency,[5],0.215 µM (active)
same,Potency,[19],0.0679 µM (active)
same,Potency,[15],0.0152 µM (active)
same,Potency,[16],0.0191 µM (active)
same,Potency,[7],0.0679 µM (active)
same,Potency,[8],0.0679 µM (active)
same,Potency,[10],0.0762 µM (active)
NC(=O)c1ccc(-c2nc(-c3ccc4c(c3)OCO4)c(-c3ccccn3)[nH]2)cc1,Potency,[1],0.0042 µM (active)
same,Potency,[2],inactive
same,Potency,[4],inactive
same,Potency,[13],inactive
same,Potency,[18],inactive
same,Potency,[15],inactive
same,Potency,[16],inactive
same,Potency,[6],inactive
same,Potency,[7],inactive
same,Potency,[8],7.43 µM (active)
Cc1cc(C=c2sc3nc4ccccc4n3c2=O)c(C)n1-c1ccccc1,Potency,[1],4.18 µM (active)
same,Potency,[2],inactive
same,Potency,[3],inactive
same,Potency,[4],inactive
same,Potency,[13],inactive
same,Potency,[5],5.9 µM (active)
same,Potency,[16],inactive
same,Potency,[6],inactive
same,Potency,[8],7.43 µM (active)
same,Potency,[20],14.8 µM (active)
CNCc1ccc(-c2[nH]c3cc(F)cc4c3c2CCNC4=O)cc1,Potency,[1],inactive
same,Potency,[2],inactive
same,Potency,[3],inactive
same,Potency,[13],inactive
same,Potency,[16],inactive
same,Potency,[6],inactive
same,Potency,[8],inactive
same,Potency,[10],inactive
same,Potency,[17],inactive
same,Potency,[20],inactive
CC(=O)NC(C)c1ccc(Oc2ccc(OC(C)C)cc2)cc1 (configuration not stated),Potency,[1],16.6 µM (active)
same,Potency,[2],2.96 µM (active)
same,Potency,[3],3720 nM (active)
same,Potency,[12],13.2 µM (active)
same,Potency,[13],5.9 µM (active)
same,Potency,[19],16.6 µM (active)
same,Potency,[15],18.7 µM (active)
same,Potency,[16],10.5 µM (active)
same,Potency,[6],14.8 µM (active)
same,Potency,[10],18.7 µM (active)
same,Potency,[11],2.35 µM (active)
CCOC(=O)C1=C[C@]2(CC)CCCN3CCc4c(n1c1ccccc41)[C@@H]32,Potency,[1],18.7 µM (active)
same,Potency,[2],11.8 µM (active)
same,Potency,[3],9350 nM (active)
same,Potency,[4],23.5 µM (active)
same,Potency,[12],14.8 µM (active)
same,Potency,[13],10.5 µM (active)
same,Potency,[18],5.9 µM (active)
same,Potency,[5],26.4 µM (active)
same,Potency,[19],14.8 µM (active)
same,Potency,[15],18.7 µM (active)
same,Potency,[16],8.33 µM (active)
same,Potency,[7],11.8 µM (active)
same,Potency,[8],11.8 µM (active)
same,Potency,[9],20.9 µM (active)
same,Potency,[10],20.9 µM (active)
same,Potency,[17],11.8 µM (active)
same,Potency,[11],9.35 µM (active)
NC[C@H](O)c1ccc(O)c(O)c1,Potency,[1],4.18 µM (active)
same,Potency,[2],inactive
same,Potency,[4],inactive
same,Potency,[12],20.9 µM (active)
same,Potency,[13],inactive
same,Potency,[16],inactive
same,Potency,[6],inactive
same,Potency,[7],23.5 µM (active)
same,Potency,[8],5.9 µM (active)
same,Potency,[10],18.7 µM (active)
Cc1cn[nH]c1,Potency,[1],1.48 µM (active)
same,Potency,[2],6.62 µM (active)
same,Potency,[3],590 nM (active)
same,Potency,[4],0.264 µM (active)
same,Potency,[12],0.0132 µM (active)
same,Potency,[13],0.296 µM (active)
same,Potency,[18],0.332 µM (active)
same,Potency,[6],1.87 µM (active)
same,Potency,[7],0.332 µM (active)
same,Potency,[8],0.132 µM (active)
same,Potency,[10],0.0743 µM (active)
same,Potency,[17],0.469 µM (active)
O=C1CCCC2=C1C(c1[nH]ncc1Cl)N=C(Nc1nc3ccccc3o1)N2 (configuration not stated),Potency,[1],5.26 µM (active)
same,Potency,[2],inactive
same,Potency,[3],662 nM (active)
same,Potency,[12],4.69 µM (active)
same,Potency,[13],1.87 µM (active)
same,Potency,[19],4.69 µM (active)
same,Potency,[6],inactive
same,Potency,[8],inactive
same,Potency,[10],inactive
same,Potency,[11],8.33 µM (active)
O=C(O)COCCN1CCN(C(c2ccccc2)c2ccc(Cl)cc2)CC1 (configuration not stated),Potency,[1],inactive
same,Potency,[2],inactive
same,Potency,[3],inactive
same,Potency,[12],inactive
same,Potency,[13],inactive
same,Potency,[15],inactive
same,Potency,[6],inactive
same,Potency,[7],inactive
same,Potency,[8],inactive
same,Potency,[17],0.296 µM (active)
CCN(CC)CCCC(C)Nc1ccnc2cc(Cl)ccc12 (configuration not stated),Potency,[1],inactive
same,Potency,[2],inactive
same,Potency,[12],inactive
same,Potency,[13],1.66 µM (active)
same,Potency,[5],inactive
same,Potency,[15],inactive
same,Potency,[16],inactive
same,Potency,[6],inactive
same,Potency,[8],inactive
same,Potency,[9],inactive
same,Potency,[10],inactive
same,Potency,[17],0.935 µM (active)
same,Potency,[20],inactive

# — PubChem BioAssay (NCATS)
